Only some compounds are listed: those with a hit (about 0.83% of all), similar ones and a draw of the others.
SRC1 inh: SRC1 coactivator transcriptional activity inhibitors, primary screen, cell-based, luminescence; HEK293 GAL4-SRC1 luciferase reporter; Nuclear receptor coactivator 1 (Homo sapiens), Q15788; inhibition, % at 3.6 µM; hit rate 0.12% among 360,000;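 active = inhibition above the campaign mean plus 3 SD, with each screening campaign given its own cutoff, cut at about 60% in these data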;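 note: 0% = DMSO treated cells and 100% = gossypol at 36 µM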
NCOA3 inh: SRC3 coactivator transcriptional activity inhibitors, primary screen, cell-based, luminescence. HEK293 GAL4-SRC3 luciferase reporter. Nuclear receptor coactivator 3 (Homo sapiens), Q9Y6Q9. AID 588352, 2011. inhibition, % at 3.6 µM. hit rate 0.17% among 360,000;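 active = inhibition above a per-campaign cutoff, the mean of all compounds plus 3 SD, cut at about 60% in these data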;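 note: 0% = DMSO-treated cells and 100% = gossypol-treated cells at 36 µM; higher means less SRC3-driven luciferase light from the GAL4 reporter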
NR5A2 inv ag: LRH-1 (NR5A2) inverse agonists, primary screen, cell-based, luminescence, HEK293T, StAR-luciferase reporter. inhibition, % at 3.6 µM. AID 602396, 2012. Nuclear receptor subfamily 5 group A member 2 (Homo sapiens), O00482. LRH-1 transfected, 24 h. hit rate 0.13% among 360,000;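 active = inhibition above the mean inhibition of all tested compounds plus 3 SD, cut at about 73% in these data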;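 note: 0% = DMSO wells and 100% = reporter-only cells lacking LRH-1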
Target sequence (O00482 whole entry, looked up): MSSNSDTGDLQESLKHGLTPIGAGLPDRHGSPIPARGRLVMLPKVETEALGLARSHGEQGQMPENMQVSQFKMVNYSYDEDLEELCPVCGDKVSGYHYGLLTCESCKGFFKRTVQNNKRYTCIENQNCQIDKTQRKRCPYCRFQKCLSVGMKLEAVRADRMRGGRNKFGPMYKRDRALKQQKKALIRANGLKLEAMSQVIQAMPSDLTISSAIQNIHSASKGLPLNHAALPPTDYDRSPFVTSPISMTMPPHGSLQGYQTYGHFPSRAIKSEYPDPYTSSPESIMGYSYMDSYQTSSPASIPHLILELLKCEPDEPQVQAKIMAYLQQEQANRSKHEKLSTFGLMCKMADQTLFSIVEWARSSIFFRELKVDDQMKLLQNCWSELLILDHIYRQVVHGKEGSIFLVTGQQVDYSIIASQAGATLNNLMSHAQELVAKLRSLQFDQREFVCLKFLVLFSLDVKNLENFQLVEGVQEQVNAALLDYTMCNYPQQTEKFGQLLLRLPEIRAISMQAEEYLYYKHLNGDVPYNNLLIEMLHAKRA
Gli-Sufu antag: Gli-Sufu pathway antagonists, primary screen, luciferase luminescence, Sufu-KO-LIGHT cells, uHTS | Sufu-KO-LIGHT fibroblasts, Gli luciferase reporter luminescence | inhibition, % at 5 µM | hit rate 0.74% among 340,000;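 active = inhibition above about 55%, limit read from the data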;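 note: 0% = DMSO-treated cells and 100% = wells with medium but no cells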
NCOA2 inhibitor: inhibition of GAL4-SRC2 driven luciferase reporter, primary screen, SRC2 inhibitor project, cell-based, luminescence; inhibition, % at 9 µM; hit rate 0.17% among 370,000; HEK293 GAL4-SRC2 luciferase reporter; Nuclear receptor coactivator 2 (Homo sapiens), Q15596;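 active = inhibition above the mean inhibition of all tested compounds plus 3 SD, set per campaign, cut at about 52% in these data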;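 note: 0% = DMSO treated cells and 100% = cells given Gossypol at 36 µM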
Gli-Sufu confirm: Gli-SUFU pathway antagonists, confirmation, single concentration, luciferase luminescence, Sufu-KO-LIGHT cells; shares compounds with Gli-Sufu antag; Gli luciferase reporter; inhibition, % at 5 µM; hit rate 40% among 2,500;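 active = mean inhibition at 5 µM reaching about 45%, limit read from the data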;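 note: plate controls were DMSO-treated cells for no effect and wells lacking cells for full effect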
SufuKO cytotox: cytotoxicity in Sufu-KO-LIGHT cells, confirmation, cytotoxicity control for Gli-SUFU antagonist project, cell-based, ATP luminescence, single concentration. cytotoxicity, % at 5 µM. shares compounds with Gli-Sufu antag. hit rate 32% among 2,500;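 active = mean cytotoxicity at 5 µM above about 25%, limit read from the data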;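 note: cells exposed to compound overnight for roughly 16 to 18 hours; plate controls were DMSO wells with cells for no effect and medium without cells for full effect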
Wnt3a cs: Wnt3a reporter signal inhibition, confirmation, counter-screen for Gli-SUFU antagonist project, Wnt-LIGHT cells, luminescence, single concentration | shares compounds with Gli-Sufu antag | Wnt3a-driven luciferase reporter | inhibition, % at 6.25 µM | hit rate 20% among 2,500;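 active = mean inhibition above about 25%, limit read from the data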
* = called active by the depositor; / = no result given.

SMILES | SRC1 inh | NCOA3 inh | NR5A2 inv ag | Gli-Sufu antag | NCOA2 inhibitor | others
N#CC1C=Cc2ccccc2N1C(=O)c1ccccc1 (stereo not drawn) | -7 | 8 | 15 | -3 | -7
CC[n+]1c(C)sc2c3ccsc3ccc21 | -8 | -2 | -12 | -7 | 16
Clc1cccc(Nc2ncnc3ccc(Br)cc23)c1 | 28 | 29 | 0 | 62* | 37 | Gli-Sufu confirm=20;SufuKO cytotox=2;Wnt3a cs=11
CCOC(=O)/C(C#N)=C(C)/C=C1\Sc2ccccc2N1CC | -27 | -33 | -23 | -38 | -57
Cc1nn(CCC(=O)NNC(=O)Nc2ccc(Cl)cc2)c(C)c1[N+](=O)[O-] | / | / | / | / | 19
COc1ccc2ccccc2c1C=NNC(=O)c1cc(-c2ccc(C)cc2)n[nH]1 | / | / | / | / | 11
Cc1cccc(Cn2cc(CN3CC(N(C)CCCOC(=O)c4cc(C)cc(C)c4)CS3(=O)=O)nn2)c1 (stereo not drawn) | / | / | / | / | 1
Cc1ccc(N2CC(C)Cn3c2nc2c3c(=O)n(CC(=O)OCc3ccccc3)c(=O)n2C)cc1C (stereo not drawn) | -3 | 24 | -5 | 57* | 4 | Gli-Sufu confirm=38;SufuKO cytotox=17;Wnt3a cs=-37
O=C(NCCc1c[nH]c2ccccc12)OCc1cn(Cc2cccc(F)c2)nn1 | / | / | / | / | -14
Cc1cc(C)n2nc(SCC(=O)c3cc(C)n(-c4cc(C)on4)c3C)nc2n1 | 10 | 21 | 1 | 55 | 23 | Gli-Sufu confirm=52*;SufuKO cytotox=30*;Wnt3a cs=34*
Cn1nccc1C(=O)N1CCCC(C(=O)c2cccc3ccccc23)C1 (stereo not drawn) | 10 | -5 | -11 | 72* | -52 | Gli-Sufu confirm=25;SufuKO cytotox=22;Wnt3a cs=-15
CCCC1CCC2(CCC(=O)N2CCSc2ccccc2)CC1 (stereo not drawn) | / | / | / | / | 2
Clc1cccc(C[n+]2cc(-c3ccccc3)n3c2CCC3)c1 | 15 | -5 | -5 | 48 | -8
O=C(O)CCCCCN1C(=O)CSC1=S | 4 | 34 | 22 | 8 | 81*
O=C(OC12CCCN(C1)/C(=C/c1ccncc1)C2)c1cccc(F)c1 (stereo not drawn) | / | / | / | / | 10
C[C@H](O)[C@@H]1CN2CCc3ccc(-c4ccc5c(c4)OCO5)cc3[C@@H]2C[C@@H]1N(C)C(=O)Nc1ccccc1 | / | / | / | / | 8
COCCNc1nc2c(c(=O)n(C)c(=O)n2C)n1Cc1cccc(C)c1 | 2 | -8 | 11 | 61* | 27 | Gli-Sufu confirm=63*;SufuKO cytotox=25*;Wnt3a cs=24
Cc1cc(C(=O)CSc2nc3ccccc3c(=O)n2C)c(C)n1Cc1ccc2c(c1)OCO2 | 9 | 31 | 25 | 73* | 8 | Gli-Sufu confirm=78*;SufuKO cytotox=38*;Wnt3a cs=49*
COC(/C(=N/O)c1ccc(Cl)cc1)c1ccccc1 (stereo not drawn) | -13 | -27 | 1 | 64* | 4 | Gli-Sufu confirm=60*;SufuKO cytotox=30*;Wnt3a cs=34*
Cc1ccc(NC(=O)C2CCCN2S(=O)(=O)c2cccnc2)cc1C (stereo not drawn) | / | / | / | / | -11
CC(=O)Nc1ccc(C(=O)NC2CCCC2)cc1 | -13 | -39 | -15 | -5 | -13
Cc1cccc(NS(=O)(=O)c2ccc(NS(=O)(=O)c3cccs3)cc2)c1 | -2 | -31 | 7 | / | 1
CC(=O)N(Cc1ccc(F)cc1)C1=C(NCc2ccccc2)C(=O)c2ccccc2C1=O | 24 | 63* | 40 | 92* | /
COc1ccccc1NS(=O)(=O)c1cccc(C(=O)NC2CCN(Cc3ccccc3)CC2)c1 | 53 | 28 | 43 | 54 | / | Gli-Sufu confirm=57*;SufuKO cytotox=27*;Wnt3a cs=-1
Cc1cccc(Oc2ccc(NC(=O)c3ccccc3C(=O)O)cc2)c1C | -29 | -8 | 22 | -5 | -38
SMILES | SRC1 inh | NCOA3 inh | NR5A2 inv ag | Gli-Sufu antag | NCOA2 inhibitor | others
COC(=O)[C@H]1C[C@@]2(n3ccc4ccccc43)c3ccccc3N(S(=O)(=O)c3ccccc3)[C@H]2N1C(=O)CNC1CCCCC1 | / | / | / | / | 19
CCN(Cc1ccncc1)C(=O)C1CCN(S(=O)(=O)c2cccs2)CC1 | -8 | 7 | 18 | 99* | 6 | Gli-Sufu confirm=13;SufuKO cytotox=18;Wnt3a cs=10
CCc1nc(CN2CCCC(C(=O)c3ccc4c5c(cccc35)CC4)C2)c(C)[nH]1 (stereo not drawn) | -2 | 11 | -4 | 52 | 27 | Gli-Sufu confirm=15;SufuKO cytotox=6;Wnt3a cs=-44
COc1ccc(CN2CCC(C(=O)Nc3ccc(Oc4cccnc4)cc3)CC2)cc1 | -3 | 16 | 11 | 32 | 3
CN(Cc1ccccc1)S(=O)(=O)c1cccc(C(=O)OCc2ccc(Oc3ccccc3)cc2)c1 | / | / | / | / | -10
O=C(NCC1CCCO1)c1nn2c(C(F)(F)F)cc(-c3ccc(Br)o3)nc2c1Br (stereo not drawn) | 12 | 0 | 9 | 56* | -27 | Gli-Sufu confirm=18;SufuKO cytotox=15;Wnt3a cs=-2
COc1ccc(-n2c(COc3ccc(C)cc3)nnc2SCC(=O)Nc2ccc(S(=O)(=O)Nc3cc(C)nc(C)n3)cc2)cc1 | / | / | / | / | 12
Cc1ccc(CNC(=O)OC(C)(C)C)c(/C=C/S(=O)(=O)NCc2ccc(F)cc2)c1 | / | / | / | / | 3
COC(=O)[C@H]1C[C@@]2(c3ccccc3)c3ccccc3N[C@H]2N1 | / | / | / | / | -24
COc1ccc(/C=N/NC(=O)c2nc(-c3ccccc3)n(-c3ccccc3)n2)c(O)c1 | 24 | 1 | 7 | 63* | -8 | Gli-Sufu confirm=62*;SufuKO cytotox=34*;Wnt3a cs=56*
Clc1ccc(-c2cn(-c3ccc(Cl)cc3)c3[n+]2CCCCC3)cc1 | -18 | 4 | 8 | 58* | -49 | Gli-Sufu confirm=58*;SufuKO cytotox=29*;Wnt3a cs=-43
O=C(CN(Cc1ccccc1)C(=O)CCC(=O)Nc1nccs1)NCC1CCCO1 (stereo not drawn) | 12 | -7 | 19 | 50 | -4 | Gli-Sufu confirm=14;SufuKO cytotox=7;Wnt3a cs=8
CN1C(=O)c2cc(NC(=O)Nc3ccccc3)ccc2OC[C@H]2O[C@@H](CC(=O)NC3CCC3)CC[C@@H]21 | / | / | / | / | -6
C[C@@H]1OCN(C)[C@H]2C[C@H]3c4[nH]c5cccc(-c6cccc(F)c6)c5c4CCN3C(=O)[C@@H]12 | / | / | / | / | -2
N#Cc1ccc(-c2cccs2)nc1SCc1cccnc1 | -28 | -8 | 23 | 60* | -17 | Gli-Sufu confirm=34;SufuKO cytotox=55*;Wnt3a cs=-39
CC1(C)CC(=O)C/C(=N/NC(=O)CCCOc2ccc(Cl)cc2Cl)C1 | -19 | 8 | -12 | 99* | 3 | Gli-Sufu confirm=8;SufuKO cytotox=17;Wnt3a cs=-43

Bioassay records from PubChem BioAssay.
